Assay outcomes (PubChem)
15-hLO-2 inh: blocks human 15-lipoxygenase 2 activity. O15296. purified 15hLO-2, xylenol orange hydroperoxide absorbance. Potency, µM (doses to about 57.1 µM), most hits filed as inhibitors. actives 0.56% (n = 110,000). AID 881; also: nearly all actives have a fitted effect of over 60% in size
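Read-out: hydroperoxide product oxidises ferrous iron, measured as xylenol orange complex via the 573-to-405 nm absorbance ratio after 30 min. Reaction: 50 nM enzyme, 15 min compound preincubation, 45 uM arachidonic acid, 90 min RT, Hepes pH 7.5 with Triton X-100.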
TSHR agonist: agonists of human thyroid stimulating hormone receptor. P16473. HEK293-CNG-TSHR cells (CNG channel as cAMP sensor), membrane potential dye, cAMP. Potency, µM (doses to about 57.1 µM), actives largely listed as activators. actives 0.48% (n = 73,000). AID 926; active = well fitted activation curve with a large enough effect in the main read-out, with a control signal flat, not every such curve was filed as active; inconclusive = small, poorly fitted or top-dose-only effect, or a change in a side signal; inactive = no such curve, though single readings can be large or run the other way; reference of the percent scale not stated here;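 also: the control signal comes from parental cells without the receptor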
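cAMP rise detected as CNG-channel membrane depolarization by fluorescent dye (emission 590 nm), 30 min after compound, following 60 min dye loading containing 100 uM RO 20-1724 at room temperature. Cells: TSHR/CNG HEK 293, with parental CNG HEK 293 as control.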
HEK293 cAMP cs: counter-screen for TSHR agonists: cAMP increase in parental HEK293 | Potency, µM (highest dose often 57.1 µM), usual class: activators | AID 938 | parental HEK293 CNG cAMP sensor, membrane potential fluorescence | actives 2.5% (n = 73,000); also: nearly all actives have a fitted effect of over 55% in size
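Parental HEK 293 cells stably expressing a cAMP-gated CNG channel were loaded with membrane potential dye containing 100 uM RO 20-1724 for 60 min. Compound added for 30 min; depolarization read as fluorescence intensity at 590 nm.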
Caspase-1 inhib: allosteric or competitive inhibitors of human caspase-1; P29466; Caspase-1 enzyme, Ac-WEHD-AFC fluorogenic rate; Potency, µM (doses to about 57.5 µM), hits mostly inhibitors; actives 0.03% (n = 75,000); AID 900
15-hLO inh: blocks human 15-lipoxygenase activity; purified 15hLO-1, xylenol orange hydroperoxide absorbance; Potency, µM (highest dose often 57.1 µM), most hits filed as inhibitors; actives 1.4% (n = 74,000); also: nearly all actives have a fitted effect of over 55% in size
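Hydroperoxide formed from arachidonic acid (50 uM) by purified human 15hLO-1 (40 nM) oxidizes ferrous iron, and the ferric-xylenol orange complex is read at 573 versus 405 nm. Compounds were preincubated 15 min; reaction ran 6 min at room temperature.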
Caspase-7 inhib: blocks human caspase-7 allosterically or competitively; P55210; recombinant caspase-7, Ac-DEVD-AFC fluorescence rate; Potency, µM (titrated, usually from 57.5 µM), hits mostly inhibitors; actives 0.02% (n = 75,000); AID 889; active = well fitted inhibition curve with a large enough effect in the main read-out, with a control signal flat, not every such curve was filed as active; inconclusive = small, poorly fitted or top-dose-only effect, or a change in a side signal
Hits are given with their value; – = inactive; ? = inconclusive; · = not tested or not shown; [ ] = remark or other dose. Compounds with a hit are over-represented: about 3% of the library has one in this group of screens. Unless noted, calls follow the shape of the dose curve; as a rule, active = well fitted curve in the direction sought with a large enough effect; inconclusive = small, poorly fitted or top-dose-only effect, or another doubt; inactive = no such curve, though single readings can be large; an effect the other way counts as inactive or inconclusive.

SMILES	15-hLO-2 inh	TSHR agonist	HEK293 cAMP cs	Caspase-1 inhib	15-hLO inh	Caspase-7 inhib
Fc1ccc(Br)cc1C1C=C(c2ccc(Br)cc2)Nc2ncnn21 (stereo not drawn)	–	·	·	·	·	·
COC(=O)c1ccccc1NC(=O)c1cc2sccc2n1C	–	–	–	–	–	–
CCC(C)(C(=O)NC1CCCCC1)N(Cc1ccco1)C(=O)c1cnccn1 (stereo not drawn)	–	?	3.2µM	–	–	–
O=C(COc1ccccc1)Nc1nc(-c2cccs2)cs1	–	?	25µM	–	–	–
CCNc1ncc2nc(C)c(=O)n(C)c2n1	–	·	–	·	–	?
COc1cc(OC)c(/C=C2/C(=O)Nc3ccccc32)c(OC)c1	–	–	–	–	–	–
CCOc1ccccc1NC(=O)c1cc(Cl)ccc1NC(=O)c1ccco1	–	?	25.1µM	–	–	–
CN(C)Cc1ccccc1-c1nccc(N(C)Cc2ccco2)n1	–	?	32µM	–	–	–
CN(C)c1ncc2nc(-c3ccc(F)cc3)c(=O)n(C3CC3)c2n1	–	–	–	–	?	–
CCOC(=O)c1cc(-c2ccccc2)sc1NC(=O)C(C)(C)C	–	·	·	·	·	·
O=c1c(CCc2ccccc2)nc2cnc(N3CCOCC3)nc2n1-c1ccccc1	–	?	?	·	–	?
Cc1cc2cc(CNC(=O)c3ccc4c(c3)OCO4)ccc2n1C	–[2.29 µM]	–	–	–	20µM	–
O=c1c2ccccc2sn1-c1cc(S(=O)(=O)N2CCOCC2)ccc1N1CCCC1	1µM	·	·	·	·	·
CCOC(=O)c1c(-c2ccc(C)o2)csc1NC(=O)CSc1nnc(C)s1	?	?	31.6µM	–	–	–
O=C(CCC1CCCCC1)Nc1c2c(nn1-c1ccc(F)cc1)CS(=O)(=O)C2	–	?	3.2µM	–	?	–
O=C1C(Cl)=C(N2CCOCC2)C(=O)N1c1cccc(Cl)c1	–	·	–[11.4 µM]	–	4µM	–
O=c1c(O)cccc2cc(O)c(O)c(O)c12	–	·	·	–	4µM	–
O=c1c(-c2cccs2)nc2cnc(N3CCNCC3)nc2n1CCc1ccccc1	–	?	–	·	–	?
CC(C)c1ccc(S(=O)(=O)N2CCN(C(=O)c3cccc(F)c3)CC2)cc1	–	?	20µM	–	–	–
O=C(Nc1ccccc1)N1CCCC2(CCN(C(=O)c3cccc(F)c3)CC2)C1	–	25µM	–	–	–	–
C[C@@H](/C=C\c1cccc(Oc2ccc(F)cc2)c1)N(O)C(N)=O	–	–	–	–	10µM	–
Cc1ccccc1Cc1c(C)nc2nc(SCC(=O)NCc3ccco3)nn2c1C	–	–[11.4 µM]	–	–	–	–
CC(=O)OCC1OC(C#Cc2ccc(F)cc2F)C=CC1OC(C)=O (stereo not drawn)	·	·	–[11.4 µM]	–[11.5 µM]	–[11.4 µM]	–[11.5 µM]
Fc1ccc(-c2nc3n(c2-c2ccncc2)CCS3)cc1	?	–	–	–	?	–
O=C(c1ccc(Br)o1)N1CCN(c2ccc3nnc(-c4ccccc4)n3n2)CC1	–	–	–	–	16µM	–
SMILES	15-hLO-2 inh	TSHR agonist	HEK293 cAMP cs	Caspase-1 inhib	15-hLO inh	Caspase-7 inhib
CCOc1ccccc1NC(=O)c1ccoc1C	–	·	·	·	·	·
COc1cccc(Nc2ncc3nc(-c4ccc(Cl)cc4)c(=O)n(C4CC4)c3n2)c1	–	–	–	·	–	?
Cc1ccc(C)n1-c1ccc(N2CCOCC2)cc1	–	–	–	–	2.5µM	–
CC(C)CN1CCCC2(CCN(C(=O)c3ccco3)CC2)C1	–	–	–	–	–	–
COCCNc1nc(C)nc2c1nc(-c1ccccc1)n2CCN(C)C	–	–	–	–	–	–
Cc1cc(/C=N/n2cnnc2)c(C)n1-c1ccc(Cl)cc1Cl	–[2.29 µM]	?	3.16µM	–	–[11.4 µM]	–
